Experimental data as given in PubChem BioAssay AID588442 (The Scripps Research Institute Molecular Screening Center, 2011).
Measured potencies and affinities stand elsewhere. A number with no mark means an inactive call.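 How the source made its calls: active means EC50 of 10 µM or lower; inactive means EC50 above 10 µM or not measured.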

Experiment: optical interference in Abeta FP readout, dose response, artefact control for IDE activator project, biochemical, fluorescence polarization (AID 588442)
Settings: FP artifact counterscreen, fluorescein-Abeta, no enzyme activity
In the case of `C#CCOCCOCCOCCNc1nc(N2CCN(C(=O)CCCCCCCCCCNC(=O)[C@H](CO)n3cc(CCCSC)nn3)CC2)nc(N2CCN(C(=O)CCCCCCCCCCNC(=O)[C@H](CCCCN)n3cc(CCO)nn3)CC2)n1`, the EC50 is reported as > 55.9 µM. For `C#CCOCCOCCOCCNc1nc(N2CCN(C(=O)CCCCCCCCCCNC(=O)[C@H]([C@@H](C)CC)n3cc(CCCCCN)nn3)CC2)nc(N2CCN(C(=O)CCCCCCCCCCNC(=O)[C@H]([C@@H](C)CC)n3cc(CCCCN=C(N)N)nn3)CC2)n1`, the EC50 was > 55.9 µM. With `C#CCOCCOCCOCCNc1nc(N2CCN(C(=O)CCCCCCCCCCNC(=O)Cn3cc(C[C@@H](C)O)nn3)CC2)nc(N2CCN(C(=O)CCCCCCCCCCNC(=O)[C@H](CCCN=C(N)N)n3cc(C[C@@H](C)CC)nn3)CC2)n1` the EC50 was > 55.9 µM. With `C#CCOCCOCCOCCNc1nc(N2CCN(C(=O)CCCCCCCCCCNC(=O)Cn3cc(CCCCCN)nn3)CC2)nc(N2CCN(C(=O)CCCCCCCCCCNC(=O)Cn3cc(C[C@@H](C)O)nn3)CC2)n1` the EC50 was > 54.7 µM. With `C#CCOCCOCCOCCNc1nc(N2CCN(C(=O)CCCCCCCCCCNC(=O)Cn3cc(CCCCCN)nn3)CC2)nc(N2CCN(C(=O)CCCCCCCCCCNC(=O)[C@H]([C@@H](C)CC)n3cc(CCCCCN)nn3)CC2)n1` the EC50 was > 55.9 µM. With `C#CCOCCOCCOCCNc1nc(N2CCN(C(=O)CCCCCCCCCCNC(=O)Cn3cc(CCCCCN)nn3)CC2)nc(N2CCN(C(=O)CCCCCCCCCCNC(=O)[C@H](CO)n3cc(CCCSC)nn3)CC2)n1` the EC50 was > 54.7 µM.
